Compounds without any hit were thinned out: in the full panel of roughly 83,000, 20% have a hit.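 In brief: 96-well plates, 48 h treatment, single concentration, percent growth endpoint.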 Values without a mark were called inactive. Activity calls are given as the source filed them. How the source made its calls: active means growth percent below 10; inactive means the rest.
How the values were obtained:
Test in all cases: NCI-60 one-dose screen, 48 h (100 = growth as untreated, 0 = no growth, -100 = all killed)
[1] = system: SK-MEL-2 melanoma; settings: 10 µM unless noted
[2] = system: EKVX NSCLC; settings: 10 µM
[3] = system: SN12C renal; settings: 10 µM unless noted
[4] = system: UO-31 renal; settings: 10 µM unless noted
[5] = system: TK-10 renal; settings: 10 µM unless noted
[6] = system: ACHN renal; settings: 10 µM unless noted
[7] = system: CCRF-CEM leukemia; settings: 10 µM
[8] = system: MOLT-4 leukemia; settings: 10 µM unless noted
[9] = system: SR leukemia; settings: 10 µM unless noted
[10] = system: RPMI-8226 leukemia; settings: 10 µM unless noted
[11] = system: OVCAR-8 ovarian; settings: 10 µM unless noted
[12] = system: OVCAR-5 ovarian; settings: 10 µM unless noted
[13] = system: OVCAR-4 ovarian; settings: 10 µM unless noted
[14] = system: SK-OV-3 ovarian; settings: 10 µM unless noted
[15] = system: IGROV1 ovarian; settings: 10 µM unless noted
[16] = system: OVCAR-3 ovarian; settings: 10 µM unless noted
[17] = system: HS 578T breast; settings: 10 µM unless noted
[18] = system: NCI/ADR-RES ovarian; settings: 10 µM unless noted
[19] = system: A498 renal; settings: 10 µM unless noted

Row | SMILES | growth [1] [%] | growth [2] [%] | growth [3] [%] | growth [4] [%] | growth [5] [%] | growth [6] [%] | growth [7] | growth [8] | growth [9] | growth [10] | growth [11] [%] | growth [12] [%] | growth [13] [%] | growth [14] [%] | growth [15] | growth [16] | growth [17] | growth [18] [%] | growth [19]
1 | CCCNC(=O)Oc1ccc(/C(=C(/C)Cc2ccc(OC)cc2)c2ccc(OCCN3CCCCC3)cc2)cc1 | 99.5 | 76.6 | 84.9 | 60.8 | 81.1 | 102 | 70.8% | 70.9% | 3.39% (active) | 77.5% | 91.1 | 94.9 | 87.3 | 90.2 | 98.4% | 88.6% | 71.7% | 84.4 | 
2 | C[C@@H](c1ccc2c(c1)[nH]c1ccc(Cl)cc12)c1nc2ccc(Cl)cc2[nH]1 | 106 | 75.5 | 80.6 | 58 | 85.6 | 79.6 | 16.6% | 49.4% | 43.2% | 8.76% (active) | 94 | 75.2 | 74.2 | 96.3 | 57.6% | 72% | 107% | 88.1 | 99.7%
3 | COc1ccc2oc(=O)cc(CN3C(=O)S/C(=C\c4ccc(Cl)cc4)C3=O)c2c1 | 106 | 93 | 108 | 83.4 | 108 | 105 | 86.5% | 89.2% | 71.8% | 73.1% | 100 | 97.3 | 91.7 | 113 | 102% | 89.1% | 108% | 94.6 | 106%
4 | COc1ccc(/C=C(/C(=O)N2CCN(c3ccc(C)cc3)CC2)c2cc(OC)c(OC)c(OC)c2)cc1N | 23.7 | 45.5 | 28.8 | 51.2 | 76.7 | 30.5 | 13.4% | 17.5% | 11.3% | 12.8% | 21.6 | 27.1 | 43.9 | 26.2 | 24.7% | -27.8% (active) | 32.6% | 13.7 | -11.1% (active)
5 | C=CCSc1nnc(COc2ccc3c(C)c(Cc4ccccc4)c(=O)oc3c2C)o1 | 95.9 | 108 | 95.2 | 80 | 109 | 97.5 | 95.1% | 96% | 77.7% | 99.9% | 97.6 | 104 | 96.1 | 108 | 112% | 108% | 94.5% | 98 | 110%
6 | COc1ccc(-c2nc(SCC(C)C)nc(Nc3ccc([N+](=O)[O-])cc3)c2C#N)cc1 | 105 | 98.5 | 72 | 79.7 | 73 | 41.7 | 78.1% | 92.2% | 54.4% | 93.9% | 93.4 | 106 | 37.5 | 99.2 | 94.3% | 81.5% | 90.4% | 101 | 89.8%
7 | O=c1oc2ccc3ccccc3c2cc1-c1ccnc2[nH]c(=S)[nH]c(=O)c12 | 104 | 101 | 93.1 | 66.5 | 143 | 107 | 82.6% | 87.4% | 82.7% | 89.1% | 99.8 | 112 | 117 | 93.1 | 104% | 107% | 107% | 94.8 | 107%
8 | c1ccc(-c2cn3ccnc3c(-c3ccc4ncn(C5CCCCC5)c4c3)n2)cc1 | 83.5 | 75.8 | 71.2 | 44.8 | 97.7 | 64.1 | 18.7% | 32.3% | 40.2% | 14.3% | 36.1 | 92.1 | 65.5 | 92.5 | 88% | 58.2% | 76.2% | 49.5 | 73.9%
9 | CC(C)(C)C(=O)OCOP(=O)(OCOC(=O)C(C)(C)C)C1CC(O)N(O)C1=O (configuration not stated) | 45.9 | 66 | 11.6 | 18.6 | 63.6 | 42.7 | 4.09% (active) | 24.5% | 8.3% (active) | 9.24% (active) | 13.7 | 73.8 | 74.4 | 52.5 | 3.72% (active) | 53.6% | -4.97% (active) | 44.6 | 
10 | Cc1nnc(/N=C2\NC(=O)/C(=C/C=C/c3ccccc3)S2)s1 | 57.7 | 67.1 | 66.2 | 55.2 | 70.3 | 50.8 | 29.8% | 43.7% | 34.8% | 44.8% | 49.5 | 88.3 | 48.5 | 58.3 | 51.8% | 38.5% | 71.7% | 44.8 | 65.3%
11 | CC(C)CSc1nc(-c2ccc(F)cc2)c(C#N)c(N2CCCCC2)n1 | 85.5 | 93.4 | 105 | 95.3 | 91.4 | 98.8 | 94.4% | 95.3% | 84.3% | 102% | 94 | 90.5 | 97.1 | 99.6 | 104% | 93% | 99.4% | 88.7 | 
12 | CCCNC(=O)Oc1ccc(/C(=C(/CC)Cc2ccccc2)c2ccc(OCCN(CC)CC)cc2)cc1 | 101 | 79.3 | 78.6 | 51.5 | 85.8 | 90.1 | 57.7% | 46.9% | -28.6% (active) | 41.6% | 80.3 | 95.5 | 85.8 | 88.4 | 85.9% | 79.5% | 59% | 75.3 | 
13 | O=C(CCCC(=O)Nc1ccc(Cn2nnc3cc(Cl)c(Cl)cc32)cc1)Nc1ccc(CN2N=NC3C=C(Cl)C(Cl)=CC32)cc1 (configuration not stated) | 87.7 | 75.6 | 89.9 | 50.4 | 107 | 83.8 | 68.1% | 83.2% | 79.2% | 64.4% | 76.3 | 95.8 | 65.6 | 86.3 | 81.1% | 87.7% | 91.5% | 83.1 | 78.3%
14 | O=C(/C=C/c1c[nH]c2ccccc12)c1cc2ccccc2o1 | 105 | 84.4 | 101 | 60.2 | 140 | 103 | 36.3% | 75.3% |  | 60.1% | 99.3 | 101 | 101 | 103 | 88.2% | 93.3% | 100% | 99.9 | 102%
15 | C[C@@H](c1ccc2c(c1)[nH]c1ccc(Cl)cc12)c1nc2ccccc2[nH]1 | 108 | 92.6 | 89.6 | 56.6 | 136 | 96.5 |  | 92.4% | 74.3% | 81.3% | 93 | 112 | 94 | 105 | 80.6% | 86.7% | 105% | 91 | 111%
16 | COc1cc(/C=C/C(=O)/C=C(/C=C/c2ccc(OC(C)=O)c(OC)c2)OB(F)F)ccc1OC(C)=O | 86.9 | 76.1 | 42.3 | 47 | 80.7 | 26.5 | 1.09% (active) | 3.59% (active) | -2.62% (active) | 14.3% | 20 | 104 | 69.6 | 94.8 | 65.5% | 18.9% | 76.2% | 43.6 | 

— PubChem BioAssay (NCI)
